Laboratory results reported in PubChem BioAssay (NCI).
The panel holds about 83,000 compounds, 20% with a hit somewhere; the sample as a whole holds those more often.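 Results are percent growth after 48 hours of single-concentration exposure. 100 means growth as in untreated cells, lower positive values show inhibition; negative values down to -100 show cell death.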 Active and inactive are the calls of the source. How the source made its calls: active means growth percent below 10; inactive means the rest.

What follows are compounds tested on HL-60(TB) leukemia (assay: NCI-60 one-dose screen, 48 h (100 = growth as untreated, 0 = no growth, -100 = all killed)). Details: 10 µM unless noted.

How did the growth turn out when `OC(c1cc2ccc(C(F)(F)F)cc2c2cc(C(F)(F)F)ccc12)C1CCCCN1` (stereo not given) was run?
The growth was -72.8% (active).

Which growth does the source give for `O=C(O)c1cccc2c1-c1ccc(Cl)cc1C2` here?
The growth was 78.1% (inactive).

For `OCc1cn(-c2ccc(Cl)cc2)nc1-c1ccc(O)cc1`, which growth is on record?
The growth was 51.7% (inactive).

For `CC(=[N-])N1CCC[C@@H](Nc2c3ccccc3nc3ccccc23)C1.[Cl][Pt].[NH-]CCC[NH-]`, which growth is on record?
The growth was 17% (inactive).

How did the growth turn out when `Cc1cccc2c1C[C@@]1(C2=O)C(c2ccc(C(C)(C)C)cc2)=NOS1=O` (stereo not given in full) was run?
The growth was 100% (inactive).

How did the growth turn out when `O=C(Cc1ccc(F)c(Cl)c1)Nc1cc(C2(C(F)(F)F)CC2)nn1Cc1ccccc1` was run?
Its growth is 100% (inactive).

With `Cc1ccc(-c2nn(Cc3cn(-c4cc(C)nc5ccccc45)nn3)c3ncnc(N)c23)cc1` as the compound, how does the growth read?
The growth was 83.1% (inactive).

How did the growth turn out when `Cc1ccc(CC(=O)O)c(C)c1` was run?
The growth was 98% (inactive).

How did the growth turn out when `O=C(N=c1oc2ccccc2cc1-c1cc2ccccc2[nH]1)Nc1ccc(Cl)cc1` was run?
The growth was 78.6% (inactive).

`CC(=O)O[C@H]1C[C@@H]2C(C)(C)C(=O)CC[C@@]2(C)c2ccc(C(C)C)cc21` was tested. Which growth did it give?
Its growth is 99.2% (inactive).

`CCCCCCCC(C)NCCO` (stereo not given) was tested. Which growth did it give?
The growth was 101% (inactive).

For `CO[C@@]12C=C[C@@]34CCC(=O)N3c3ccccc3[C@@H](O1)C4C2`, which growth is on record?
Its growth is 96.9% (inactive).

How did the growth turn out when `N=C(N)c1ccc(-c2ccc(-c3ccco3)o2)cc1F` was run?
The growth was -17.1% (active).

Which growth does the source give for `ICCC(c1ccccc1)(c1ccccc1)c1ccccc1` here?
The growth was 43.4% (inactive).

For `COc1ccc(OC)c(C(=O)c2oc3ccc(Br)cc3c2N)c1`, which growth is on record?
Its growth is -10.2% (active).

`COc1ccc(C2CC(n3nnnc3-c3ccccc3)=NN2)cc1` (stereo not given) was tested. Which growth did it give?
The growth was 4.11% (active).

For `CCCC(NC(=O)OCc1ccccc1)C(=O)O` (stereo not given), which growth is on record?
The growth was 44.9% (inactive).

How did the growth turn out when `CCOC(=O)/C(=C\c1ccccc1Cl)P(=O)(OCC)OCC` was run?
The growth was 10.8% (inactive).

`CCOC(=O)Nc1nn[nH]n1` was tested. Which growth did it give?
Its growth is 47.7% (inactive).

With `COc1ccc2[nH]cc(C3(c4c[nH]c5ccc(OC)cc45)C(=O)Nc4ccc(Cl)cc43)c2c1` as the compound, how does the growth read?
Its growth is 10.9% (inactive).

Which growth does the source give for `NC(=O)c1ncn(C2OC(CO)C(O)C2O)n1` (stereo not given) here?
Its growth is 83.1% (inactive).

Which growth does the source give for `C=C1C(=O)O[C@H]2[C@H]1CC/C(COC(=O)c1cccnc1N)=C\CC[C@@]1(C)O[C@@H]21` here?
Its growth is -3.64% (active).

How did the growth turn out when `O=C(Nc1ccc2c(c1)OCO2)C(=O)c1c[nH]c2cc(F)ccc12` was run?
Its growth is 53.5% (inactive).

How did the growth turn out when `CCCCCN1C=C/C(=C\C(=O)N(C)c2ccc(Oc3ccccc3)cc2)c2ccccc21` was run?
The growth was 66.9% (inactive).

Which growth does the source give for `O=C(NCc1ccc2c(c1)OCO2)NCC1CCCC(CNC(=O)NCc2ccc3c(c2)OCO3)C1` (stereo not given) here?
The growth was 108% (inactive).

For `Cc1c(Cl)ccc2c(C(=O)Cl)cc(-c3ccccc3)nc12`, which growth is on record?
Its growth is 88.9% (inactive).

How did the growth turn out when `COc1ccc(C(=O)c2cc3c(N)c(C(=O)Nc4ccccc4)sc3nc2C)cc1` was run?
The growth was -46% (active).

For `C=C1C(=O)O[C@H]2[C@H]1CC/C(CNS(=O)(=O)c1cccc3ccccc13)=C\CC[C@@]1(C)O[C@@H]21`, which growth is on record?
Its growth is -31.9% (active).

`O=S(=O)(NCCNc1cc(-c2cn(-c3ccccc3)nc2-c2cccc(O)c2)ccn1)c1ccc(C(F)(F)F)cc1` was tested. Which growth did it give?
Its growth is 8.76% (active).

`C=CCNC(=S)NNc1ccc([N+](=O)[O-])cn1` was tested. Which growth did it give?
Its growth is 87.2% (inactive).

`O=c1ccn(C2OC(CO)C(O)C2F)c(=O)[nH]1` (stereo not given) was tested. Which growth did it give?
The growth was 130% (inactive).

Which growth does the source give for `Cc1[nH]n(-c2cccc(Cl)c2)c(=O)c1/C=C1\C=Nc2ccc(Br)cc21` here?
The growth was 38.5% (inactive).

With `CC(C)C(=O)c1ccc(Cl)s1` as the compound, how does the growth read?
The growth was 99.9% (inactive).

Which growth does the source give for `COC(=O)C(c1ccccc1)C(CC(=O)c1ccccc1)c1ccccc1` (stereo not given) here?
Its growth is 92.5% (inactive).

How did the growth turn out when `CCCCCCCCCCCCCCCCCCSC1=CC(=O)C(OC)=C(OC)C1=O` was run?
Its growth is 66.9% (inactive).

Which growth does the source give for `O=c1[nH]c(-c2ccc(Cl)cc2)nc2sc3c(c12)CCCC3` here?
The growth was 90.7% (inactive).

Which growth does the source give for `Nc1ccccc1SC1CC(=O)N(c2ccc(I)cc2)C1=O` (stereo not given) here?
The growth was 65.6% (inactive).

Which growth does the source give for `CN=c1ccc2nc3ccc(N)cc3sc-2c1` here?
Its growth is -27.1% (active).

`C=CCSc1nnc(-c2ccc(C(C)(C)C)cc2)n1-c1cccc(C(F)(F)F)c1` was tested. Which growth did it give?
The growth was 5.96% (active).

Which growth does the source give for `OC(c1cc(-c2ccc(Cl)cc2)nc2c(Cl)cccc12)C1CCCCN1` (stereo not given) here?
Its growth is -67% (active).
